# Results: PubChem BioAssay AID2685 (National Center for Advancing Translational Sciences (NCATS), 2010)
# The whole screen tested about 320,000 compounds, of which about 2,100 (0.66%) were called active. Inconclusive results (about 53%) are left out. The sample holds actives, similar compounds and a random draw of the others, so the mix is not that of the screen. Calls follow the shape of the dose curve; as a rule, active = well fitted inhibition curve with a large enough effect in the signal ratio, with a control signal flat (not every such curve was filed as active); inconclusive = small, poorly fitted or top-dose-only effect, or effect the other way, or a change in a side signal; inactive = flat fitted curve, though single readings scatter; the % refers to the signal ratio.
# Experiment: qHTS Assay for Lipid Storage Modulators in Drosophila S3 Cells;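 as to cell number change: cells counted by Cell Tracker Red CMTPX staining in the red channel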; as to lipid storage change, negative = inhibition: % is scaled to controls: 0 for no effect and ±100 for the full control effect
# Conditions: BODIPY lipid droplet fluorescence, 18-24 h, cells fed with added oleic acid; cell number change: measured here: cell count max response; series mostly up to 46.1 µM; lipid storage change, negative = inhibition: at the top concentration
# Outline: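 Drosophila S3 cells got compounds at several concentrations plus oleic acid (400 uM solution). Laser-scanning cytometry with 488 nm excitation read lipid droplets at 500-530 nm and cells at 575-640 nm. Percent activity was relative to 20 uM Triacsin C.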
# Potency is read from the fitted curve at half-maximal effect.
SMILES,"lipid storage change, negative = inhibition",Potency,cell number change,outcome
CCc1cc2c(-c3ccccc3)cc(=O)oc2cc1OCC(=O)NCC1CCC(C(=O)O)CC1 (stereo unspecified),-3.52% (inactive),,22.7%,
CCOc1cc(/C=C/C(=O)O)ccc1OCc1ccccc1,1.96% (inactive),,8.37%,
CCOCCCNC(=O)c1cc2c(=O)n3cccc(C)c3nc2s1,15.3% (inactive),,22%,
N#Cc1cccc(NC(=O)COC(=O)CCc2ccc(S(=O)(=O)N3CCOCC3)cc2)c1,7.64% (inactive),,0.933%,
Cc1[nH]n(-c2ccccc2)c(=O)c1N=O,-14.1% (inactive),,-9.61%,
COc1ccc(/C=C/c2cc(C(F)(F)F)[nH]c(=O)n2)cc1OC,-12.5% (inactive),,7.45%,
COC(=O)CNC(=O)CSc1nc(N)cc(=O)[nH]1,-9.71% (inactive),,-9.53%,
COc1ccc(OC)c(CN2CCN(C(=O)c3ccc(S(=O)(=O)Nc4ccccc4F)cc3)CC2)c1,,13 µM (active),-20.6%,
O=S(=O)(c1ccc(Cl)cc1)N1CCn2c1nc1ccccc12,,,,inactive
COC(=O)CSc1nnc(CNC(=O)c2ccc(S(=O)(=O)N(C)C)cc2)n1C,,,,inactive
Cc1ccc(C(=O)Nc2cccc(C(F)(F)F)c2)cc1NC(=O)c1nccnc1N,-14.7% (inactive),,-18.4%,
CN(C)CC(=O)N1c2ccccc2CCc2ccc(NC(=O)c3ccc(N)cc3)cc21,,,,inactive
COc1ccc(C(c2c(NC(=O)c3ccco3)sc(C)c2C)N2CCOCC2)cc1OC (stereo unspecified),8.2% (inactive),,-1.23%,
O=C(CSc1ncnc2scc(-c3ccc(F)cc3)c12)c1ccc2c(c1)OCCO2,8.68% (inactive),,7.81%,
Oc1[nH]c2ccccc2c1N=Nc1ccc(F)cc1,,20.6 µM (active),-4.65%,
O=[N+]([O-])c1ccc(-c2csc(Nc3ccccc3)[n+]2Cc2ccccc2)cc1,,13 µM (active),-27.2%,
O=C1C=CC(=O)N1Cc1ccccc1,,4.11 µM (active),-23.7%,
COc1ccc(OC)c(N(CC(=O)NCCSCc2ccco2)S(=O)(=O)c2ccc(OC)c(OC)c2)c1,-30% (inactive),,-16.6%,
O=C(Cn1c(C(F)(F)F)nc2ccccc21)N=Nc1c(O)[nH]c2ccc(Br)cc12,,,,inactive
COCCn1c(Cc2ccccc2)nnc1SCC(=O)Nc1cc(C)on1,-1.8% (inactive),,,
Cc1cc(-c2ccco2)n(CC(=O)O)n1,3.95% (inactive),,-13.3%,
Cc1c(OCC(=O)NCCCN2CCCC2=O)ccc2c3c(c(=O)oc12)CCCC3,,8.2 µM (active),-7.37%,
COc1ccc(S(=O)(=O)Nc2c(C(=O)O)[nH]c3ccccc23)cc1OC,25.4% (inactive),,2.12%,
CCc1cc(Br)ccc1NC(=S)NCCc1ccccc1,,,-12.4%,inactive

SMILES,"lipid storage change, negative = inhibition",Potency,cell number change,outcome
CC(=O)c1ccc(NC(=O)CCNS(=O)(=O)c2cccc3nonc23)cc1,,23.1 µM (active),,
O=C(COC(=O)C12CC3CC(CC(C3)C1)C2)Nc1ccc2[nH]c(=O)[nH]c2c1,,,,inactive
O=C(Nc1c(Cl)ccc2nsnc12)c1ccc([N+](=O)[O-])o1,,,11.1%,inactive
O=C(CSc1nc2ccccc2c(=O)n1-c1ccc(F)cc1)NC1CCS(=O)(=O)C1 (stereo unspecified),,,,inactive
O=C(O)CSc1nnnn1C1CCCCC1,-2% (inactive),,12.8%,
CCN1CCN(S(=O)(=O)c2ccc(Cl)c(C(=O)N(C)C(c3ccccc3)c3ccccc3)c2)CC1,17.2% (inactive),,,
O=C(Nc1cc(C(=O)N2CCN(c3ccccc3O)CC2)ccc1Cl)c1cccs1,0.607% (inactive),,5.21%,
COc1ccc(-c2nc(CS(=O)(=O)CC(=O)NCc3cccc(Br)c3)c(C)o2)cc1,,13 µM (active),10.1%,
O=C(NC1CCCN(CCc2ccccc2)C1)C1CCCC1 (stereo unspecified),-3.29% (inactive),,8.14%,
CCCN1CCN(CCCNC(=O)c2ccc3nc(N4CCC(C)CC4)sc3c2)CC1,,,-11.1%,inactive
CCC(C)[C@H](NC(=O)NCCCN1CCOCC1)C(=O)OC (stereo partly specified),,,4.55%,inactive
COc1ccc2oc(CS(=O)c3ccccc3)c(C(=O)O)c2c1 (stereo unspecified),12.5% (inactive),,13.2%,
C/C(=N\NC(=O)c1c(C)nc2ccccn12)c1ccco1,-0.446% (inactive),,-20.6%,
O=C(Nc1ccc(Cl)cc1)NN1CC(=O)N(c2cccc(C(F)(F)F)c2)CC1=O,-5.06% (inactive),,-8.1%,
Cc1ccc(NC(=O)N2CCCC(C(=O)O)C2)cc1 (stereo unspecified),-5.95% (inactive),,-2.63%,
COc1ccccc1NC(=O)/C(C#N)=C/c1ccncc1,,1.16 µM (active),-3.78%,
COc1ccccc1CNc1ncc(-c2ccc(F)cc2)n1C,-18.1% (inactive),,-1.58%,
Cc1cccc(N(CC(N)=O)C2SC(=O)NC2=O)c1 (stereo unspecified),,,8.77%,inactive
Cc1nc(-c2ccc(S(=O)(=O)N3CCOCC3)cc2)cs1,4.04% (inactive),,,
CCN(CC)S(=O)(=O)c1cc(C(=O)n2cccn2)c(Cl)cc1Cl,,4.61 µM (active),-0.259%,
CCn1cc([N+](=O)[O-])c(C(=O)N2CCOCC2)n1,-9.37% (inactive),,-13.3%,
CN(CC(=O)Nc1ccc(Cl)cc1)C(=O)c1cc(-c2cccs2)nn1-c1ccccc1,16.7% (inactive),,15.7%,
Clc1ccccc1-c1ncnc2ccc(Br)cc12,-0.0835% (inactive),,-18.5%,
CCc1nc2ccc(C(=O)NCCc3ccco3)cc2nc1CC,,6.51 µM (active),5.81%,
